A short description of experiment [1]: qHTS assay to identify small molecule antagonists of the glucocorticoid receptor (GR) signaling pathway - cell viability counter screen (AID 720693). Also: nearly all actives have a fitted effect of over 55% in size.
Experiment [2] is described as follows: qHTS assay for identifying genotoxic compounds that show differential cytotoxicity against isogenic chicken DT40 cell lines with known DNA damage response pathways - Rev3 mutant cell line (AID 743014). Also: nearly all actives have a fitted effect of over 55% in size. Also: potency is read from the fitted curve at half-maximal effect.
Experiment [3] can be described thus: qHTS assay for identifying genotoxic compounds that show differential cytotoxicity against isogenic chicken DT40 cell lines with known DNA damage response pathways - Rad54/Ku70 mutant cell line (AID 743015). Also: nearly all actives have a fitted effect of over 60% in size. Also: potency is read from the fitted curve at half-maximal effect.
Experiment [4] can be described thus: qHTS assay to identify small molecule antagonists of the androgen receptor (AR) signaling pathway - cell viability counter screen (AID 743033; also: nearly all actives have a fitted effect of over 45% in size; also: potency is read from the fitted curve at half-maximal effect).
Experiment [5] can be described thus: qHTS assay to identify small molecule antagonists of the androgen receptor (AR) signaling pathway using the MDA cell line - cell viability counter screen (AID 743041; also: nearly all actives have a fitted effect of over 45% in size; also: potency is read from the fitted curve at half-maximal effect). An outline of the steps:
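In this qHTS counter assay, fluorescence intensity after CellTiter-Fluor addition indicated viability of MDA-kb2 AR-luc cells given compounds and R1881 for 16 h at 37C.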

Experiment [6] in a line: qHTS assay to identify small molecule antagonists of the thyroid receptor (TR) signaling pathway - cell viability counter screen (AID 743064). Also: nearly all actives have a fitted effect of over 50% in size. Also: potency is read from the fitted curve at half-maximal effect. In outline:
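Same-well viability check: GH3.TRE-Luc cells stimulated with 1 nM T3 alongside test compound for 23.5 h, followed by CellTiter-Fluor fluorescence.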

The nature of experiment [7]: qHTS assay to identify small molecule antagonists of the thyroid receptor (TR) signaling pathway (AID 743065). Also: nearly all actives have a fitted effect of over 55% in size. Also: potency is read from the fitted curve at half-maximal effect. In outline:
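GH3.TRE-Luc rat pituitary cells carrying two TR response elements driving luciferase were plated for 4 h, given compound plus 1 nM T3 (final), and incubated 23.5 h at 37 C. ONE-Glo luminescence measured reporter inhibition; CellTiter-Fluor fluorescence tracked cytotoxicity.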

Experiment [8] has as its system thyroid hormone receptor (rat, GH3 cells). Kind of experiment: qHTS assay to identify small molecule agonists of the thyroid receptor (TR) signaling pathway (AID 743066; calls by dose curve).
The target in experiment [9] is Estrogen receptor (Homo sapiens) (UniProt P03372). As to the kind of experiment: qHTS assay to identify small molecule agonists of the estrogen receptor alpha (ER-alpha) signaling pathway (AID 743075; calls by dose curve;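 also: HEK293 GripTite cells with ER-alpha and UAS-driven beta-lactamase reporter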; also: potency is read from the fitted curve at half-maximal effect).
Estrogen receptor (Homo sapiens), sequence (P03372 whole entry, looked up): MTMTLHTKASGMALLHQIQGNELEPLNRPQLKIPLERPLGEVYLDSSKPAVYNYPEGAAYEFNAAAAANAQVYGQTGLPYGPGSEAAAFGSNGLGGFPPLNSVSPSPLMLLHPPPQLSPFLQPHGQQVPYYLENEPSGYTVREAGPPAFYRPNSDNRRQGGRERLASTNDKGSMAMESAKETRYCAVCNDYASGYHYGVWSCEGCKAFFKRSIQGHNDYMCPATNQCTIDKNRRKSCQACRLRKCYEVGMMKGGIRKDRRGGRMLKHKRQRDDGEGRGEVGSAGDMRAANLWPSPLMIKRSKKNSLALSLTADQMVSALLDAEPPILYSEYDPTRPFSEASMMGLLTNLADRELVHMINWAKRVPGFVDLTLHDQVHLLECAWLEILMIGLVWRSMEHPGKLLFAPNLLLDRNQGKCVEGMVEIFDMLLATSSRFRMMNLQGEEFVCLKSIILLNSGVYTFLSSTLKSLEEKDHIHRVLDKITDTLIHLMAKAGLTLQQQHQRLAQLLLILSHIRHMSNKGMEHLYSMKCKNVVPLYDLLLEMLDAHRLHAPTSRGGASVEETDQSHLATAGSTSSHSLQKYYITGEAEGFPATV
Experiment [10] shares this target. Kind of experiment: qHTS assay to identify small molecule agonists of the estrogen receptor alpha (ER-alpha) signaling pathway using the BG1 cell line (AID 743079). Also: nearly all actives have a fitted effect of over 20% in size. Also: potency is read from the fitted curve at half-maximal effect.
Experiment [11] can be described thus: qHTS assay to identify small molecule antagonists of the estrogen receptor alpha (ER-alpha) signaling pathway using the BG1 cell line - cell viability counter screen (AID 743081).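 Also: compound given together with 17beta-estradiol as the ER stimulus; nearly all actives have a fitted effect of over 45% in size.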 Also: potency is read from the fitted curve at half-maximal effect.
The next experiment addresses Aromatase (Homo sapiens) (UniProt P11511). Kind of experiment: qHTS assay to identify aromatase inhibitors (AID 743083). Also: nearly all actives have a fitted effect of over 55% in size. Also: potency is read from the fitted curve at half-maximal effect.
Experiment [12] is described as follows: qHTS assay for identifying genotoxic compounds that show differential cytotoxicity against isogenic chicken DT40 cell lines with known DNA damage response pathways - wild type cell line (AID 743012). Also: nearly all actives have a fitted effect of over 60% in size. Also: potency is read from the fitted curve at half-maximal effect. In outline:
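Endpoint: CellTiter-Glo luminescence, 30 min RT. Cells: wild type DT40, 300/well. Exposure: compounds in DMSO, 40 h, 37 C/5% CO2, after ~0.5 h pre-incubation.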

Experiment [13] can be described thus: qHTS assay to identify small molecule antagonists of the estrogen receptor alpha (ER-alpha) signaling pathway - cell viability counter screen (AID 743074; calls by dose curve;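 also: HEK293 cells carrying ER-alpha-UAS-bla reporter stimulated with 17beta-estradiol; nearly all actives have a fitted effect of over 45% in size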; also: potency is read from the fitted curve at half-maximal effect).
The nature of experiment [14]: qHTS assay to identify small molecule antagonists of the estrogen receptor alpha (ER-alpha) signaling pathway using the BG1 cell line (AID 743080; calls by dose curve;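 also: BG1 cells stimulated with 17beta-estradiol alongside compound; nearly all actives have a fitted effect of over 25% in size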; also: potency is read from the fitted curve at half-maximal effect). An outline of the steps: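 Endogenous full-length ER-alpha in BG1-Luc-4E2 cells drives a stably integrated 4×ERE luciferase gene; compounds were tested against 17beta-estradiol over 21.5 h, with luminescence and multiplexed viability fluorescence recorded.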

The target in experiment [15] is Estrogen receptor (Homo sapiens) (UniProt P03372). Kind of experiment: qHTS assay to identify small molecule antagonists of the estrogen receptor alpha (ER-alpha) signaling pathway (AID 743069; active = well fitted curve in the direction sought with a large enough effect in the signal ratio in the repeat runs, not every such curve was filed as active; inconclusive = weak or mixed curves, or effect the other way; inactive = no such curve, though single readings can be large or run the other way; the % refers to the signal ratio). In outline:
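A 17beta-estradiol challenge was applied right after compound transfer to ER-alpha-UAS-bla HEK293 cells previously kept in charcoal-stripped serum. Plates stood 18 hr at 37C and 5% CO2; fluorescence was read following 2 hr FRET substrate loading at room temperature.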

Molecules are shown by their SMILES. Values joined by “and” are separate entries in the source; they are usually repeats but may differ in a detail not shown here. Equal values may be shown once. Some compounds were tested as several samples or in several runs, with calls that do not always agree. Active and inactive are the calls of the source. Unless noted, calls follow the shape of the dose curve; as a rule, active = well fitted curve in the direction sought with a large enough effect in the repeat runs; inconclusive = weak or mixed curves; inactive = no such curve, though single readings can be large; an effect the other way counts as inactive or inconclusive.
% is scaled to controls: 0 for no effect and ±100 for the full control effect.

Aromatase (Homo sapiens), sequence (P11511 whole entry, looked up): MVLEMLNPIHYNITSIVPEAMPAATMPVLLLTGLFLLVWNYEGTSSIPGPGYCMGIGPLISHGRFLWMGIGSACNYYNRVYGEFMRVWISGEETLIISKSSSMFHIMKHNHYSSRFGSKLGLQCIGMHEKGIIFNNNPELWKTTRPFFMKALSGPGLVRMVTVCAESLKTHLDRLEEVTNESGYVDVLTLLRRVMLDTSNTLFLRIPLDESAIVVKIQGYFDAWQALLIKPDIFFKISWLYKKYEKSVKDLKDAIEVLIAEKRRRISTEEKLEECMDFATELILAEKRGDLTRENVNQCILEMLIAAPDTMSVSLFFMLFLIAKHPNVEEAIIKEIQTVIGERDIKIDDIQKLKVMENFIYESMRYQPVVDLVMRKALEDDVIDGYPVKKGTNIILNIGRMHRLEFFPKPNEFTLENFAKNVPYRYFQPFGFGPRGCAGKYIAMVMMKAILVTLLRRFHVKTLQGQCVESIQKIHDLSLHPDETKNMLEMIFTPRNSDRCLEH

Turning to `Nc1ccc2c(c1)C(=O)c1ccccc1C2=O`, the Potency result in experiment [1], in experiment [5], in experiment [6], in [7], in experiment [8] and in [9] was “inactive” each time. The Potency entry (in [11]; in the experiment with Aromatase (Homo sapiens)) was “inactive” each time. For the same compound, the Potency was 60 µM (active) and inactive in experiment [2]; 9.51 µM (active) and 12.2 µM (active) in experiment [3]; 48.1 µM (active) and inactive in experiment [4]; 268 nM (active) and 686 nM (active) in experiment [10].

As to `Nc1ccc(N)c(Cl)c1`, the Potency result in experiment [1], in [3], in [6], in experiment [7], in [8] and in experiment [13] was “inactive” in each case. The Potency entry in experiment [14] and in [11] was “inactive” each time. Also, the Potency in experiment [12] was 68.5 µM (active) and inactive; in experiment [2], 61 µM (active) and inactive; with Aromatase (Homo sapiens) it was 61 µM (active) and inactive.

As for `Cc1ccc(/C(=C\CN2CCCC2)c2ccccn2)cc1`, the Potency result in [1], in [4], in [8], in experiment [15], in experiment [13] and in [9] was “inactive” each time. Further, the Potency entry (in experiment [10]; in experiment [14]; in [11]; in the experiment with Aromatase (Homo sapiens)) was “inactive” each time. Also, the Potency is 26.6 µM (active) and 57.3 µM (active) in experiment [12]; “inactive and 57.3 µM (active)” in [2]; 23.7 µM (active) and 64.3 µM (active) in experiment [3].

Turning to `CC(=O)[C@@]1(O)CC[C@H]2[C@@H]3C[C@H](C)C4=CC(=O)C=C[C@]4(C)[C@@]3(F)[C@@H](O)C[C@@]21C`, the Potency result in [1], in experiment [12], in experiment [4], in experiment [5], in experiment [6] and in experiment [7] was “inactive” throughout. Besides, the Potency entry in experiment [8], in experiment [15], in [13], in experiment [9], in experiment [10] and in experiment [11] was “inactive” in each case. The Potency result with Aromatase (Homo sapiens) is “inactive”. For the same compound, the Potency in [3] is 43.3 µM (active).

As for `CC(=O)[C@H]1CC[C@H]2[C@@H]3CC=C4C[C@@H](O)CC[C@]4(C)[C@H]3CC[C@]12C`, the Potency result in [1], in experiment [12], in experiment [3], in experiment [4], in experiment [6] and in experiment [8] was “inactive” in each case. The Potency result (in experiment [15]; in experiment [13]; in experiment [14]; in experiment [11]; with Aromatase (Homo sapiens)) was “inactive” throughout. Moreover, the Potency was 485 nM (active) in experiment [2]; 952 nM [inconclusive] (active) and 3.46 µM [inconclusive] (active) in experiment [9]; 596 nM (active) and 5.44 µM (active) in experiment [10].

Consider `CCCN1C=CN(C)C1`, for which the Potency entry in [1], in [12], in [2], in [3], in experiment [4] and in [6] was “inactive” each time. Also, the Potency entry in [15], in [13], in experiment [9], in experiment [10], in experiment [14] and in experiment [11] was “inactive” in each case. Further, in the experiment with Aromatase (Homo sapiens), the Potency result is “inactive”.

For the compound `CC(=O)Oc1c(C)c(C)c2c(c1C)CC[C@@](C)(CCC[C@H](C)CCC[C@H](C)CCCC(C)C)O2`, the Potency result in experiment [1], in [4], in experiment [6], in experiment [7], in experiment [8] and in experiment [15] was “inactive” each time. In addition, the Potency entry (in experiment [13]; in [9]; in experiment [10]; in experiment [14]; in experiment [11]; with Aromatase (Homo sapiens)) was “inactive” throughout.

For `OCCNCCO`, the Potency entry in experiment [1], in experiment [12], in experiment [2], in experiment [3], in experiment [4] and in experiment [6] was “inactive” each time. The Potency entry (in experiment [15]; in experiment [9]; in [10]; in experiment [14]; in experiment [11]; with Aromatase (Homo sapiens)) was “inactive” in each case. Moreover, the Potency in [13] is 17.4 µM (active) and inactive.

As to `Nc1ccc2c(O)cc(S(=O)(=O)O)cc2c1`, the Potency result in experiment [1], in experiment [12], in experiment [3], in experiment [4], in [6] and in [8] was “inactive” throughout. Moreover, the Potency result (in experiment [13]; in experiment [11]; with Aromatase (Homo sapiens)) was “inactive” in each case. For the same compound, in experiment [7], the Potency was 54.5 µM (active).

As for `O=C1OC2(c3ccccc31)c1cc(I)c(O)c(I)c1Oc1c2cc(I)c(O)c1I`, the Potency entry (in [1]; in experiment [4]; in [8]; in experiment [13]; in the experiment with Aromatase (Homo sapiens)) was “inactive” throughout. Also, the Potency result in experiment [12] was “inactive and 9.33 µM (active)”; in experiment [2] it was 27.6 µM (active) and 11.7 µM (active); in experiment [3], 17.4 µM (active) and 10.5 µM (active); in experiment [6], 19.4 µM (active) [middle of 4 runs]; in experiment [7], 34.4 µM (active) [middle of 4 runs]; in experiment [11], 10.9 µM (active) [middle of 4 runs].

For `C=C[C@@]1(C)CC(=O)[C@]2(O)[C@@]3(C)[C@@H](O)CCC(C)(C)[C@@H]3[C@H](O)[C@H](OC(C)=O)[C@@]2(C)O1`, the Potency result in experiment [1], in experiment [6], in experiment [7], in experiment [8], in [13] and in experiment [9] was “inactive” in each case. Also, the Potency in [12] was 26.6 µM (active) and 30.6 µM (active); in experiment [2], “inactive and 48.6 µM (active)”; in experiment [3], 23.7 µM (active) and 24.3 µM (active); in [5], 26.6 µM (active) and 38.6 µM (active); in the experiment with Aromatase (Homo sapiens), 1.19 µM (active) and 969 nM (active).

For the compound `Nc1cc(Cl)c(N)c(Cl)c1`, the Potency entry in [1], in [4], in experiment [5], in experiment [6], in [7] and in experiment [8] was “inactive” in each case. In addition, the Potency entry (in experiment [15]; in experiment [13]; in experiment [9]; in experiment [10]; in experiment [11]; in the experiment with Aromatase (Homo sapiens)) was “inactive” each time. The Potency in experiment [14] was 34.1 µM (active) and inactive.

Take `CC1(C)NC(=O)N(c2ccc([N+](=O)[O-])c(C(F)(F)F)c2)C1=O`: the Potency entry in experiment [1], in experiment [4], in [6], in [8], in [13] and in [11] was “inactive” throughout. In addition, the Potency in [12] is 5.96 µM (active) and 4.86 µM (active); in [2], 10.6 µM (active) and 3.86 µM (active); in experiment [3], 9.44 µM (active) and 3.44 µM (active); in [7], 23.7 µM (active) and 24.3 µM (active); with Aromatase (Homo sapiens), “inactive and 27.3 µM (active)”.

The values are drawn from PubChem BioAssay (Tox21).
